# Assay results taken from PubChem BioAssay (EPA / NIEHS).
# Where “and” joins values, the source holds several entries; their conditions need not be identical. Identical values can stand only once. Inconclusive results are not listed. A structure can be active in one record and inactive in another. Calls of active or inactive are those of the source. Rule for the calls: active = hit-call score of the fitted dose curve at least 0.9, where 1 is the maximum; inconclusive = response in the unintended direction; inactive = score below 0.9.
# Tests used:
# [1] = system: rabbit Platelet Activating Factor Receptor (PAF), gene 100354046; test: NVS_GPCR_rabPAF: NovaScreen (NVS) G Protein-Coupled Receptor Assay for rabbit Platelet Activating Factor Receptor (PAF) (AID 2283287)
# Summary of the method: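 Rabbit platelet membrane preparation; radioligand displacement read by filter-based scintillation counting 1 h after dosing, loss of signal versus DMSO. Primary screen in duplicate at 25 uM, actives followed up in concentration series.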
# [2] = biological target: rat Serotonin, 5-Hydroxytryptamine Receptor 1 (5HT1), Non-Selective Binding, Htr1a (gene 24473) (UniProt P19327); test: NVS_GPCR_r5HT1_NonSelective: NovaScreen (NVS) G Protein-Coupled Receptor Assay for rat Serotonin, 5-Hydroxytryptamine Receptor 1 (5HT1), Non-Selective Binding (AID 2283286)
# Summary of the method: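 Rat cortical membranes, radioligand displacement, 1 h incubation, read by filter scintillation. Primary screen in duplicate at 25 uM. Hits (e.g. ≥30% inhibition) went to concentration-response up to 50 uM, fitted as loss of binding versus DMSO.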
# [3] = biological target: mouse Cholecystokinin, CCK1 Receptor (CCKA), Cckar (gene 12425) (UniProt O08786); test: NVS_GPCR_mCCKAPeripheral: NovaScreen (NVS) G Protein-Coupled Receptor Assay for mouse Cholecystokinin, CCK1 Receptor (CCKA) (AID 2283285)
# Summary of the method: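 Radioligand competitive displacement on mouse pancreatic membranes, 2 h incubation; filter-based scintillation counting, loss of signal versus DMSO. Single-concentration screen at 25 uM in duplicate, actives retested in concentration-response up to 50 uM.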
# [4] = biological target: human Neurokinin, NK2 Receptor, TACR2 (gene 6865) (UniProt P21452); test: NVS_GPCR_hNK2: NovaScreen (NVS) G Protein-Coupled Receptor Assay for human Neurokinin, NK2 Receptor (AID 2283278);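 note: actives reduce bound radioligand signal relative to DMSO baseline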
# Summary of the method: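 Filter-based scintillation counting measured radioligand bound to receptor extracted from CHO cells, 4 hours after compound addition. Chemicals screened first at 25 uM in duplicate, with actives retested in concentration series relative to DMSO.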
# [5] = biological target: human Opioid Receptor Delta 1 (Opiate D1), OPRD1 (gene 4985) (UniProt P41143); test: NVS_GPCR_hOpiate_D1: NovaScreen (NVS) G Protein-Coupled Receptor Assay for human Opioid Receptor Delta 1 (Opiate D1) (AID 2283280)
# Summary of the method: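 Radioligand displacement on membranes from CHO cells expressing the receptor, read by filter scintillation counting 1 h after dosing. Duplicate single-point screen at 25 uM, then concentration series for actives; loss of signal versus DMSO.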
# [6] = biological target: human Thromboxane A2 Receptor (TXA2), TBXA2R (gene 6915) (UniProt P21731); test: NVS_GPCR_hTXA2: NovaScreen (NVS) G Protein-Coupled Receptor Assay for human Thromboxane A2 Receptor (TXA2) (AID 2283282);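 note: actives reduce bound radioligand signal relative to DMSO baseline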
# Summary of the method: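 Human platelet membranes tested for radioligand displacement by filtration and scintillation counting 1 h post-dose. Screened in duplicate at 25 uM; activity fitted as signal loss relative to DMSO.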
# [7] = biological target: human Orphanin, Opioid Related Nociceptin Receptor 1 (ORL1), OPRL1 (gene 4987) (UniProt P41146); test: NVS_GPCR_hORL1: NovaScreen (NVS) G Protein-Coupled Receptor Assay for human Orphanin, Opioid Related Nociceptin Receptor 1 (ORL1) (AID 2283283)
# Method: (§1) NVS_GPCR_hORL1 is a biochemical, single-readout assay that uses extracted gene-proteins from HEK293 in a cell-free assay. Measurements were taken 1 hour after chemical dosing in a 48-well plate.NVS_GPCR_hORL1 is one of one assay component(s) measured or calculated from the NVS_GPCR_hORL1 assay. It is designed to make measurements of radioligand binding, a form of binding reporter, as detected with scintillation counting signals by Filter-based radiodetection technology.Data from the assay component NVS_GPCR_hORL1 was analyzed into 1 assay endpoint. This assay endpoint, NVS_GPCR_hORL1, was analyzed in the positive analysis fitting direction relative to DMSO as the negative control and baseline of activity. […] Furthermore, this assay endpoint can be referred to as a primary readout, because the performed assay has only produced 1 assay endpoint. […]
# (§2) Binding assays used specific radioligands (tritiated, iodinated) with non-radioactive competitive displacement ligands in agonist or antagonist protocols (as indicated) and various reference compounds and inhibitors to titrate specific binding to receptors and transporters. Most enzyme assays (CYPs, kinases, phosphatases, proteases, HDACs) used recombinant protein and specific substrates (fluorescence mostly, some colorimetric and radioactive) and inhibitors, followed by a biochemical separation of substrate and product. […]
# [8] = biological target: human Vasopressin 1A Receptor (V1A), AVPR1A (gene 552) (UniProt P37288); test: NVS_GPCR_hV1A: NovaScreen (NVS) G Protein-Coupled Receptor Assay for human Vasopressin 1A Receptor (V1A) (AID 2283284)
# Method: as §1, with “NVS_GPCR_hV1A” for “NVS_GPCR_hORL1”, “Human platelets” for “HEK293”, “1.5 hours” for “1 hour”, “96-well plate.NVS_GPCR_hV1A” for “48-well plate.NVS_GPCR_hORL1”, “NVS_GPCR_hV1A,” for “NVS_GPCR_hORL1,”
# as §2
# [9] = system: 5-hydroxytryptamine receptor 2C (pig); test: NVS_GPCR_p5HT2C: NovaScreen (NVS) G Protein-Coupled Receptor Assay for pig Serotonin, 5-Hydroxytryptamine Receptor 2C (5HT2C) (AID 2283288)
# Summary of the method: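 Pig choroid plexus membranes; radioligand competitive binding, filter-based scintillation counting, read 1 h after dosing. Primary screen in duplicate at 25 uM; actives then run as concentration series; loss of signal versus DMSO baseline.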
# [10] = biological target: human Purinergic Receptor P2Y, P2RY1 (gene 5028) (UniProt P47900); test: NVS_GPCR_hPY2: NovaScreen (NVS) G Protein-Coupled Receptor Assay for human Purinergic Receptor P2Y (AID 2283281)
# Method: as §1, with “NVS_GPCR_hPY2” for “NVS_GPCR_hORL1”, “U937” for “HEK293”, “plate.NVS_GPCR_hPY2” for “plate.NVS_GPCR_hORL1”, “NVS_GPCR_hPY2,” for “NVS_GPCR_hORL1,”
# as §2
# Chain of human Opioid Receptor Delta 1 (Opiate D1), OPRD1 (gene 4985) (P41143 whole entry, looked up): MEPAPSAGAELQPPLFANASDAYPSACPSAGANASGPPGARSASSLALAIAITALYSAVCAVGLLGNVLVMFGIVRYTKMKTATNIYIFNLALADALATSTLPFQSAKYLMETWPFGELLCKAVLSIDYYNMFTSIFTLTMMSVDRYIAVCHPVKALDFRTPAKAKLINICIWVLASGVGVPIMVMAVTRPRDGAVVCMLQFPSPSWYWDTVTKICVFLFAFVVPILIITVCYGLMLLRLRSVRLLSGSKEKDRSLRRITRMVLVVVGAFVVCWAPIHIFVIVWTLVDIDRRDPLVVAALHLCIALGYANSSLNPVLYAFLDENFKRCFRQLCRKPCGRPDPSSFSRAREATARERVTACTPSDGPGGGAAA
# Chain of human Neurokinin, NK2 Receptor, TACR2 (gene 6865) (P21452 whole entry, looked up): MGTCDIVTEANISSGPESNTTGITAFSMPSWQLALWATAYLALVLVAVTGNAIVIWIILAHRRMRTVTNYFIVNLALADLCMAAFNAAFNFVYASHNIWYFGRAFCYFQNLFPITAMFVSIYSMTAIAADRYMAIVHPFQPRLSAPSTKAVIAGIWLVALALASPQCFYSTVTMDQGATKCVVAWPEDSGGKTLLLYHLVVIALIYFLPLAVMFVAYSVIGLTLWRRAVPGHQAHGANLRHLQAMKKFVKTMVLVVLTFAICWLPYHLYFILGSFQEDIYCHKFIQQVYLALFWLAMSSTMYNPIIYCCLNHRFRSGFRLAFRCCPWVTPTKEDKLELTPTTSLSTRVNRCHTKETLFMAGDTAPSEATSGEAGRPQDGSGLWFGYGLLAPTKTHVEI
# Chain of mouse Cholecystokinin, CCK1 Receptor (CCKA), Cckar (gene 12425) (O08786 whole entry, looked up): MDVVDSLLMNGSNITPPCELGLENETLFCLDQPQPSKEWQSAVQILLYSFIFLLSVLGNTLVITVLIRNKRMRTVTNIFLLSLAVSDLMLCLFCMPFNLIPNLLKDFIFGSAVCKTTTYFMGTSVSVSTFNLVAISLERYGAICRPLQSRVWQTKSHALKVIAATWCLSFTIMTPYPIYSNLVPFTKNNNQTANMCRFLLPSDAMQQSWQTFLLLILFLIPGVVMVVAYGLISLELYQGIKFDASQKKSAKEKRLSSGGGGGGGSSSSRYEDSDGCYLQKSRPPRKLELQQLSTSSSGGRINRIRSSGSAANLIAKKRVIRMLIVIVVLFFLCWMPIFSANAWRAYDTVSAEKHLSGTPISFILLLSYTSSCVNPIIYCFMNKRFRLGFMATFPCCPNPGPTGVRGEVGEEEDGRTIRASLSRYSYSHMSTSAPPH
# Chain of human Thromboxane A2 Receptor (TXA2), TBXA2R (gene 6915) (P21731 whole entry, looked up): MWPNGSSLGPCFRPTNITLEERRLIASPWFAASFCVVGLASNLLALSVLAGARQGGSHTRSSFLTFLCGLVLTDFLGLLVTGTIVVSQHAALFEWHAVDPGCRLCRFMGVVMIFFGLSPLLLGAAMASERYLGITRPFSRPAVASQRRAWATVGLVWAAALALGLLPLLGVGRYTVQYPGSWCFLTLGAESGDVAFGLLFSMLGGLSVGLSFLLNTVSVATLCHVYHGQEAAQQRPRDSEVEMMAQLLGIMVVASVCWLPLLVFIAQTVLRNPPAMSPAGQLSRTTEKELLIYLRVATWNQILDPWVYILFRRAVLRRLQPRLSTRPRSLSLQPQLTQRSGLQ
# Chain of human Orphanin, Opioid Related Nociceptin Receptor 1 (ORL1), OPRL1 (gene 4987) (P41146 whole entry, looked up): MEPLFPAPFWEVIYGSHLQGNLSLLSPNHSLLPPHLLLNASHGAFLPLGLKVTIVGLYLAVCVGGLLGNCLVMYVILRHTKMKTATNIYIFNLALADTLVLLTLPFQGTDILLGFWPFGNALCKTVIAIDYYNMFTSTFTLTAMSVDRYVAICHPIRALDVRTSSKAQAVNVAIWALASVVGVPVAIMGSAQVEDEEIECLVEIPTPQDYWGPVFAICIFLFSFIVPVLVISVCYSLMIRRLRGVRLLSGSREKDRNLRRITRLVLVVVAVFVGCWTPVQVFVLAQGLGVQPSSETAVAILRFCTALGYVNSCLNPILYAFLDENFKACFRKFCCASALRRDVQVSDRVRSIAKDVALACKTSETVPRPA
# Chain of human Purinergic Receptor P2Y, P2RY1 (gene 5028) (P47900 whole entry, looked up): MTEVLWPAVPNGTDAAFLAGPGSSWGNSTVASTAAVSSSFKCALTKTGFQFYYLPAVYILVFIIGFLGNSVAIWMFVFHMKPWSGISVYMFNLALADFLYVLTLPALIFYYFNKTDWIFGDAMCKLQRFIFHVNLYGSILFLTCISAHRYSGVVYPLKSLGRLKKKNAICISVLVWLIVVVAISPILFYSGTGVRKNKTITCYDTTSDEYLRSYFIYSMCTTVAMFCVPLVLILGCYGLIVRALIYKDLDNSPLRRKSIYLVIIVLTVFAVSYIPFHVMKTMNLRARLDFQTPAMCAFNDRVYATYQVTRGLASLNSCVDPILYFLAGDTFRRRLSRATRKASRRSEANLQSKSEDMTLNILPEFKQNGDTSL
# Chain of rat Serotonin, 5-Hydroxytryptamine Receptor 1 (5HT1), Non-Selective Binding, Htr1a (gene 24473) (P19327 whole entry, looked up): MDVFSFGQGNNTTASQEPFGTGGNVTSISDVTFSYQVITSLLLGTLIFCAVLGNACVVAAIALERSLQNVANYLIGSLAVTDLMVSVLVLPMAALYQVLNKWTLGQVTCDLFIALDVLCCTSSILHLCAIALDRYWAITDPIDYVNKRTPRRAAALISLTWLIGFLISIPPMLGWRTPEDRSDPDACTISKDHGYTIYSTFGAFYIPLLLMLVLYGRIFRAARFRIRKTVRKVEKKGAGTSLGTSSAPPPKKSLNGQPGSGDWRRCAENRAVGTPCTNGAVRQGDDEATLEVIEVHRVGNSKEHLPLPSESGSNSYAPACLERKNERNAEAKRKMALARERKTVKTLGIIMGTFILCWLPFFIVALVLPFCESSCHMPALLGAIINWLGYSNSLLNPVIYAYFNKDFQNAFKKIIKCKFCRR
# Chain of human Vasopressin 1A Receptor (V1A), AVPR1A (gene 552) (P37288 whole entry, looked up): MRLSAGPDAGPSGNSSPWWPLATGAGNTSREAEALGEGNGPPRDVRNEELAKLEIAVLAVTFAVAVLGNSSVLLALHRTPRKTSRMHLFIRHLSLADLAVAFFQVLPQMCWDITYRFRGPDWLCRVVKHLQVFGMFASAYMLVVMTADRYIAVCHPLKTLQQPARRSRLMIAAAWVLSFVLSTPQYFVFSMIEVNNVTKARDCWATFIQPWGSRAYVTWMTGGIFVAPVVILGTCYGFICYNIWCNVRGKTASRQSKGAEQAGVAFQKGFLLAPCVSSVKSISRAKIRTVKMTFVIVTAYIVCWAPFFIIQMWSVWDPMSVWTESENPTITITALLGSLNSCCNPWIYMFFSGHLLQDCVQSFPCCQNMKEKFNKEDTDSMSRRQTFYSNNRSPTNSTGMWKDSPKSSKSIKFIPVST
structure (smiles),measurement,setting,value
O=C(Nc1ccccc1)Nc1cnns1,outcome,[1],inactive
CCOCN(C(=O)CCl)c1c(C)cccc1CC,AC50,[1],15.2 µM (active)
COP(=S)(OC)Oc1ccc([N+](=O)[O-])cc1,outcome,[2],inactive
CC(C)OC(=O)Nc1cccc(Cl)c1,AC50,[3],15.7 µM (active)
Oc1cc(Cl)ccc1Oc1ccc(Cl)cc1Cl,AC50,[4],25.5 µM (active)
same,AC50,[5],10.7 µM (active) and 25.5 µM (active) and 9.39 µM (active)
same,outcome,[5],inactive
same,AC50,[3],25.5 µM (active) and 38.4 µM (active)
same,outcome,[3],inactive
Oc1ccc(Cl)cc1Cc1ccccc1,AC50,[4],29.2 µM (active) [middle of 6 runs]
same,AC50,[5],25.2 µM (active) and 13.3 µM (active)
same,AC50,[6],7.86 µM (active) and 5.43 µM (active)
same,outcome,[6],inactive
same,AC50,[7],25.2 µM (active) and 47 µM (active)
same,outcome,[8],inactive
same,AC50,[3],25.2 µM (active) [middle of 5 runs]
same,AC50,[9],12.6 µM (active) [middle of 4 runs]
O=C(O)C(F)(F)C(F)(F)C(F)(F)C(F)(F)C(F)(F)C(F)(F)C(F)(F)F,outcome,[4],inactive
same,outcome,[5],inactive
same,AC50,[6],9.44 µM (active)
same,outcome,[6],inactive
O=C(O)CCCOc1ccc(Cl)cc1Cl,AC50,[1],15.8 µM (active)
CC[C@H](C)[C@H]1O[C@]2(C=C[C@@H]1C)C[C@@H]1C[C@@H](C/C=C(\C)[C@@H](O[C@H]3C[C@H](OC)[C@@H](O[C@H]4C[C@H](OC)[C@@H](O)[C@H](C)O4)[C@H](C)O3)[C@@H](C)/C=C/C=C3\CO[C@@H]4[C@H](O)C(C)=C[C@@H](C(=O)O1)[C@]34O)O2 (tested in a mixture with another compound),AC50,[4],6.9 µM (active)
CCOc1nc(NC)nc(NC(=O)NS(=O)(=O)c2ccccc2C(=O)OC)n1,outcome,[1],inactive
COP(=O)(OC)OC=C(Cl)Cl,outcome,[1],inactive
O=S(=O)(O)C(F)(F)C(F)(F)C(F)(F)C(F)(F)C(F)(F)C(F)(F)C(F)(F)C(F)(F)F,outcome,[4],inactive
same,outcome,[5],inactive
same,AC50,[10],15.8 µM (active)
same,AC50,[6],15.8 µM (active) [middle of 4 runs]
same,outcome,[6],inactive
same,outcome,[1],inactive
CC(C)(C)C(O)C(Oc1ccc(Cl)cc1)n1cncn1 (centres undefined),outcome,[10],inactive
CCS(=O)(=O)c1cccnc1S(=O)(=O)NC(=O)Nc1nc(OC)cc(OC)n1,outcome,[1],inactive
CCCN(CCOc1c(Cl)cc(Cl)cc1Cl)C(=O)n1ccnc1,outcome,[4],inactive
same,outcome,[5],inactive
same,AC50,[3],10.5 µM (active)
[2H]C1([2H])[n+]2ccccc2-c2cccc[n+]2C1([2H])[2H],outcome,[1],inactive
Cc1cc(C)nc(NC(=O)NS(=O)(=O)c2ccccc2C(=O)OC2COC2)n1,outcome,[5],inactive
same,outcome,[1],inactive
